From PubChem BioAssay AID651956 (Broad Institute, 2012) come the findings set out here.

Each structure is given as a SMILES string. Potency and affinity values are given separately. Records with an inconclusive call do not appear. Where a call stands in place of a potency, no number is given. Active and inactive are the calls of the source.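 How the source made its calls: active means in every test run, a fitted half-maximal concentration for signal decrease at or below twice the highest tested concentration; inconclusive means runs disagree, flat 30 to 70% decrease, or poor fit; inactive means the rest.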

A short description of the assay: miR-122 activators in hepatoma reporter cells, dose response, cell-based, Huh7 psiCHECK-miR122, Renilla luciferase, cherry-picked (AID 651956).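 Further: Renilla luciferase from a miR-122 sensor reporter so lower signal means miR-122 activation.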 To be noted: 48 h; series mostly up to 35 µM.
In the case of `CCNC(=O)Nc1ccc2c(c1)C(=O)N(C)[C@H]1CC[C@H](CC(=O)Nc3ccccc3F)O[C@@H]1CO2`, the compound was called inactive. The result for `C[C@@H]1CN([C@@H](C)CO)S(=O)(=O)c2ccc(-c3ccccc3F)cc2O[C@@H]1CN(C)Cc1cccnc1` reads “inactive”. Consider `NS(=O)(=O)c1ccc(Nc2nc(-c3cccnc3)cs2)cc1`, for which the call was inactive. On to `CC(=O)Nc1ccc2c(c1)C(=O)N(C)[C@H]1CC[C@@H](CC(=O)NCc3ccc4c(c3)OCO4)O[C@@H]1CO2`, for which the outcome was inactive. As for `CCN(C[C@H]1N[C@H](CO)[C@H]1c1ccc(-c2ccc(F)cc2)cc1)C(=O)COC`, the compound was classed as inactive. `COCC(=O)Nc1ccc2c(c1)C(=O)N(C)[C@@H]1CC[C@H](CC(=O)NC3CCCC3)O[C@H]1CO2`: the compound was called inactive.

Consider `CCCC(=O)Nc1ccc2c(c1)C(=O)N(C)[C@@H]1CC[C@@H](CC(=O)NCC(F)(F)F)O[C@H]1CO2`, for which the compound was classed as inactive. `C[C@H]1CN([C@@H](C)CO)S(=O)(=O)c2ccc(-c3ccccc3F)cc2O[C@@H]1CN(C)Cc1cccnc1`: the compound was classed as inactive. As to `Cc1ccc(-n2c(Cc3ccccc3)n[nH]c2=S)cc1`, the outcome was inactive. With `COC(=O)C[C@@H]1CC[C@H]2[C@@H](COc3ccc(NC(=O)c4ccc(F)c(F)c4)cc3C(=O)N2C)O1`, the call was inactive. Consider `C[C@@H]1CN([C@@H](C)CO)S(=O)(=O)c2ccc(C3=CCCC3)cc2O[C@@H]1CN(C)C(=O)c1ccc(F)cc1`, for which the compound was called inactive.

Turning to `CCNC(=O)C[C@@H]1CC[C@H]2[C@@H](COc3ccc(NC(=O)Nc4ccc(F)cc4)cc3C(=O)N2C)O1`, the result was inactive. For `CC(=O)N(C)C[C@@H]1[C@@H](c2ccccc2)[C@H](CO)N1C(=O)C1CCC1`, the result was inactive.
